Results reported in PubChem BioAssay AID504332 (National Center for Advancing Translational Sciences (NCATS), 2011).
The whole screen tested about 350,000 compounds, of which about 31,000 (8.9%) were called active. Where a call stands in place of a potency, no number is given. Inconclusive results (about 15%) are left out. Many of the other results were omitted from the sample, so actives are more common in it than they were. A number with no mark means an inactive call. Calls follow the shape of the dose curve; as a rule, active = well fitted inhibition curve with a large enough effect; inconclusive = small, poorly fitted or top-dose-only effect; inactive = no such curve, though single readings can be large or run the other way.

target: Histone-lysine N-methyltransferase EHMT2 (Homo sapiens) (UniProt Q96KQ7); assay: qHTS Assay for Inhibitors of Histone Lysine Methyltransferase G9a; conditions: G9a H3K9 monomethylation, AlphaScreen, 2 h; series mostly up to 59 µM; also: nearly all actives have a fitted effect of over 75% in size
Outline: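 Signal arises when biotinylated H3K9 peptide, once monomethylated, bridges streptavidin donor and antibody-captured acceptor beads. Enzyme at 20 nM was preincubated 15 min with test compounds; peptide 500 nM and SAM 20 uM then reacted for 2 h.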
Potency is read from the fitted curve at half-maximal effect.

Sequence of Histone-lysine N-methyltransferase EHMT2 (Homo sapiens) (Q96KQ7 913-1193 limits assumed): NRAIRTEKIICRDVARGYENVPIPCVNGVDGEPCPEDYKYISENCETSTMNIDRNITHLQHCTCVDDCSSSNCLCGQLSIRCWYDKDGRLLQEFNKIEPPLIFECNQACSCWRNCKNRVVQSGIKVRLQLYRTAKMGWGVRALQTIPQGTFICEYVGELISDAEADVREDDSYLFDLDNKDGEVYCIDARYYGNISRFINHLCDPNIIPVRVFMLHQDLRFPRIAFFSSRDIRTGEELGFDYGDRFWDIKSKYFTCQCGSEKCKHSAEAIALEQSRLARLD

SMILES	Potency	activity, negative = inhibition
CCOC(=O)c1ccc(NC(=O)c2ccc(NC(=O)C3CCCO3)cc2)cc1 (stereo not given)	inactive	
CN(C)/N=C/c1cn(-c2ccccc2)nc1-c1cccnc1	56.2 µM (active)	
CCOC(=O)C1=C(CN2CCCCCC2)NC(=O)NC1c1cccc([N+](=O)[O-])c1 (stereo not given)		-40.2% [at 102 µM]
CCOc1ccc(C2C(C(=O)Nc3ccc(Cl)cc3)=C(C)Nc3nc(C(F)(F)F)nn32)cc1 (stereo not given)	inactive	
CC1(C)CC(=O)C=C(c2ccc(Cl)c(C(F)(F)F)c2)C1		-9.47% [at 0.501 µM]
Cc1ccc(-c2nnc(Nc3ccc(OCC(N)=O)cc3)c3ccccc23)cc1S(=O)(=O)NCC1CCCO1 (stereo not given)	inactive	
CCc1nc(-c2cc(S(=O)(=O)N3CCN(c4ccc(OC)cc4)CC3)ccc2OC)no1	0.631 µM (active)	
C=CC(=O)c1ccc2ccccc2c1	1.26 µM (active)	
CCN(CC(=O)Nc1ccccc1C(F)(F)F)C(=O)C1CCN(C(=O)Nc2ccccc2)CC1	inactive	
CCOC(=O)N1CCN(Cc2nc(Cc3cccc(C(F)(F)F)c3)no2)CC1	inactive	
Cc1ccccc1CSc1nc2c([nH]c3ccccc32)c(=O)n1C	inactive	
NS(=O)(=O)c1ccc(CCNc2nc(C(F)(F)F)nc3ccccc23)cc1	70.8 µM (active)	
N#CC(C(=O)c1ccc(S(=O)(=O)N2CCCCCC2)cc1)c1nc2ccccc2[nH]1 (stereo not given)		25.8% [at 102 µM]
CC1CCN(S(=O)(=O)c2nnc(NC(=O)COc3ccccc3F)s2)CC1	inactive	
CC(C)C(c1nnnn1CCc1ccccc1)N1CCN(C(=O)c2ccco2)CC1 (stereo not given)	inactive	
CCCCc1nc2ccccc2c(=O)n1NC(=O)c1c(O)c2cccc3c2n(c1=O)CC3	inactive	
COC(=O)c1ccc(NCC(=O)c2ccccc2)cc1	50.1 µM (active)	
O=C1c2oc3ccccc3c(=O)c2C(c2cccc(O)c2)N1c1ccccn1 (stereo not given)		4.82% [at 102 µM]
COc1ccc(S(=O)(=O)N2CCN(C(C)C(=O)Nc3ccc(C(C)C)cc3)CC2)cc1 (stereo not given)	inactive	
C=CCOc1ccc(/C=C2\SC(=S)N(CCC(=O)O)C2=O)cc1	inactive	
COC(=O)CN1C(=O)[C@H]2[C@@H](/C=C/c3ccccc3)N3C(=O)CN(Cc4ccccc4)C(=O)[C@@]3(Cc3ccccc3)[C@H]2C1=O	inactive	
O=C(NCc1cn2ccsc2n1)Nc1ccc(Cl)cc1	inactive	
CC(=O)Nc1cccc(/C(C)=N/NC(=O)c2ccccc2Cl)c1	inactive	
CCc1cnc2c(c1SCC(=O)c1ccccc1)c(=O)n(C)c(=O)n2C	inactive	

SMILES	Potency	activity, negative = inhibition
Cc1cccc(S(=O)(=O)c2cn(Cc3ccccc3)c3cc(N4CCOCC4)c(F)cc3c2=O)c1	inactive	
Cc1ccc2c(=O)c(C(=O)c3ccc(F)cc3)cn(CC(=O)NC3CCCCC3)c2n1	inactive	
CCC(=O)N(Cc1cc2ccccc2[nH]c1=O)c1ccc(OC)cc1	inactive	
COc1ccccc1CNS(=O)(=O)c1cc(C(=O)NCc2ccccn2)c(Cl)cc1Cl	inactive	
Cn1nccc1C(=O)NC1CCCc2c1cnn2-c1ccc(F)cc1F (stereo not given)	79.4 µM (active)	
Cc1cc(OC(C)C(=O)Nc2sc3c(c2C(N)=O)CCCC3)ccc1Cl (stereo not given)	inactive	
CC1(C)Cc2c(sc(NC(=O)C(=O)NCC3CCCO3)c2C(=O)O)CO1 (stereo not given)	inactive	
Brc1ccc(C2=NCCC(c3ccccc3)O2)cc1 (stereo not given)	inactive	
COc1ccc(C(=O)NC2CC2)cc1OC1CCN(Cc2ccc(SC)cc2)CC1	inactive	
O=S(=O)(N/N=C\c1cccn1-c1ccccc1)c1ccc2ccccc2c1	31.6 µM (active)	
CCOC(=O)CCCNC(=O)COC(=O)/C=C/c1ccc2c(c1)OCO2	inactive	
O=C(COC(=O)c1ccc([N+](=O)[O-])cc1Cl)NC(=O)c1ccccc1	inactive	
Cc1ccc(NC(=O)CSc2nc3c(c(=O)[nH]2)CN(Cc2ccc4c(c2)OCO4)CC3)cc1C	inactive	
O=C(O)c1ccccc1-c1ccccc1C(=O)Nc1ccccc1Br	inactive	
Cc1ccc(-c2nc(SCc3ccc(Br)cc3)n3[nH]c(=O)cc3n2)cc1	inactive	
Cc1cc(/C=N/Nc2ccc([N+](=O)[O-])cn2)c(C)n1-c1cccc(C(=O)O)c1	15.8 µM (active)	
O=C1c2cccc3cccc(c23)N1CN1CCN(c2ccccn2)CC1	inactive	
CCc1c(C)nc(N)n2c(SCC(=O)NC3CCCCC3)nnc12	inactive	
O=C(NN1C(=O)C2C3C=CC(O3)C2C1=O)c1ccncc1 (stereo not given)	44.7 µM (active)	
O=C1OC(C(=O)Nc2cccc(Br)c2)Cc2ccccc21 (stereo not given)	inactive	
Cn1c2ccc(F)cc2c2nnc(NN)nc21	39.8 µM (active)	
O=C(Nc1cccc(F)c1)NC1CCCCCCC1	inactive	
Cc1ccc(N2C(=O)c3ccccc3C2(O)c2ncc[nH]2)cc1 (stereo not given)	7.08 µM (active)	
C=CCn1c(SCc2cccc(F)c2)nc2cc(C(=O)N3CCC(C(N)=O)CC3)ccc2c1=O	inactive	

SMILES	Potency	activity, negative = inhibition
CCOC(=O)CSc1nccc(N(C)C)c1C#N		-8.31% [at 102 µM]
CCOc1ccc(Nc2nc3c(S(=O)(=O)c4cccc(Cl)c4)nnn3c3ccsc23)cc1	inactive	
CCOC(=O)c1ccc(NC(=S)N2CCN(c3ccccn3)CC2)cc1		0.189% [at 102 µM]
O=C(NCc1ccco1)c1sc2cccc(F)c2c1Cl	8.91 µM (active)	
CSc1ccccc1C(=O)OCC(=O)N1CCN(C(C)=O)CC1		-3.84% [at 12.7 µM]
O=S1(=O)CC/C(=N\Nc2ccc(F)cc2)c2ccsc21	10 µM (active)	
COc1ccc(CNS(=O)(=O)c2cc3c4c(c2)CCN4C(=O)CC3)cc1	inactive	
N#CCSc1nn(-c2ccc(F)cc2)c(=S)s1		-42.3% [at 102 µM]
COc1cc([N+](=O)[O-])ccc1NC(=S)N1CCN(c2ccccn2)CC1	44.7 µM (active)	
COc1ccc(NC(=O)C2CCN(c3ccc(Sc4ccc(C)cc4)nn3)CC2)c(OC)c1	inactive	
CCOc1ccccc1C(=O)NC1(C(F)(F)F)C(=O)Nc2c1c(=O)[nH]c(=O)n2-c1ccc(F)cc1 (stereo not given)	inactive	
COCCCNC(=O)Cc1ccc(-n2c(C)nc3cccnc32)cc1	inactive	
Cc1ccc(C2=NN(C(=O)COc3ncnc4ccccc34)C(c3ccco3)C2)cc1 (stereo not given)		10.3% [at 102 µM]
Cc1ccc(NNC(=O)c2cccs2)cc1Cl	8.91 µM (active)	
O=C(c1cc(S(=O)(=O)N2CCOCC2)ccc1Cl)N1CCOCC1	inactive	
COc1ccc(-c2[nH]c3c(c2-c2c(-n4cccc4)n(C)c(=O)n(C)c2=O)c(=O)n(C)c(=O)n3C)cc1	inactive	
COC(=O)c1c(NC(=O)C(C)Oc2ccc(Cl)c(C)c2)sc(C)c1C (stereo not given)	inactive	
CCC(C)C(=O)Nc1ccccc1N1CCN(c2ccc(F)cc2)CC1 (stereo not given)	inactive	
COc1ccc(-n2c(SC)nc3sc4c(c3c2=O)CCN(C(C)=O)C4)cc1	inactive	
Cc1ccc(Cl)cc1NC(=O)C(C)n1nnc2sc(-c3ccccc3)cc2c1=O (stereo not given)	1.12 µM (active)	
Cc1ccc(CN2CCC(CNC(=O)c3cnn(-c4ccc(C)cc4)c3C3CCN(C(=O)OC(C)(C)C)CC3)CC2)cc1	inactive	
C=CCOC(=O)C1=C(C)NC(SCC(=O)OCC)=C(C#N)C1c1ccc(C)cc1 (stereo not given)	inactive	
O=C(NCCc1c[nH]c2ccccc12)c1cccc(Br)c1		0.2% [at 2.33 µM]
O=C(NCC(c1ccco1)S(=O)(=O)c1cccs1)c1ccc(F)cc1 (stereo not given)	inactive	

SMILES	Potency	activity, negative = inhibition
N#Cc1cnn2cc(CCN3CCOCC3)c(-c3ccc(F)cc3)nc12		5.85% [at 102 µM]
Fc1ccccc1Oc1ncnc2c1oc1ccccc12	inactive	
COc1ccc(NC(=S)N2CCCC(CO)C2)c(OC)c1 (stereo not given)	inactive	
CCCC(=O)Nc1cc(C(=O)NCc2ccc(OC)cc2)ccc1S(=O)(=O)c1ccc(Cl)cc1	inactive	
CC1CCCCC1NC(=O)CCS(=O)(=O)c1ccc2c(c1)NC(=O)CO2 (stereo not given)		-7.89% [at 102 µM]
CCn1c(COc2ccc(OC)cc2)nnc1SCC(=O)Nc1cc(OC)ccc1OC		7.11% [at 12.7 µM]
O=C(NCc1ccco1)C(=O)c1cn(CC(=O)N2CCCCCC2)c2ccccc12	50.1 µM (active)	
C=CCn1c(C23CC4CC(CC(C4)C2)C3)n[nH]c1=S	3.16 µM (active)	
CC(C)Nc1nnc(SCC(=O)/C=C2\N(C)c3ccccc3C2(C)C)s1	inactive	
CCOC(=O)C1CCN(C(=O)/C=C/c2cc(OC)c(OC)c(OC)c2)CC1	inactive	
Cc1nn(C(C)C(=O)NCCc2ccccc2)c(=O)c2c1sc1ccccc12 (stereo not given)	inactive	
CSc1nc(Nc2ccc(F)cc2)cc(-c2ccccc2)n1	inactive	
N#Cc1c(-c2ccc(Cl)cc2)c2c([nH]c1=S)CCCC2	inactive	
CC(C)N(Cc1nnc(-c2ccc(Cl)cc2)o1)C(=O)C1=COCCO1	inactive	
CO/N=C/c1ccc(N2CCN(C(=O)c3cccc(Cl)c3)CC2)c([N+](=O)[O-])c1	14.1 µM (active)	
CSc1ccc(C2c3c(oc4ccccc4c3=O)C(=O)N2CCCN2CCOCC2)cc1 (stereo not given)	inactive	
C=CCNc1nc(N)c([N+](=O)[O-])c(NC2CCCCC2)n1	inactive	
COc1ccccc1NC(=O)c1ccc(N2CC3CC(C2)c2cccc(=O)n2C3)c(NC(=O)c2cccnc2)c1 (stereo not given)	15.8 µM (active)	
O=C(CN1CCN(C/C=C/c2ccccc2)CC1)Nc1ccc(F)cc1F	inactive	
O=C(N/N=C/c1c(Cl)[nH]c2ccccc12)c1sc2ccccc2c1Cl	inactive	
O=C(Nc1ccccc1F)c1ccc2c(c1)OCO2		-7.42% [at 0.501 µM]
CC(=O)N1CCc2cc(Br)cc(S(=O)(=O)CCC(=O)NCCc3ccc(Cl)cc3)c21	inactive	
Cc1ccc(NC(=O)CN(C)C(=O)COC(=O)C(C)(C)Oc2ccc(Cl)cc2)cc1	inactive	
